From PubChem
NTR1 agonist: agonists of human neurotensin receptor NTR1. P30989. NTR1-U2OS beta-arrestin-GFP spot imaging, agonist mode. activation, % at 20 µM. hit rate 0.17% among 330,000. AID 493036;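 active = activation at or above 40% of the spot to cytoplasm intensity ratio, with at least 20 cells analyzed; inconclusive = wells under 20 cells, flagged as cytotoxic or low count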;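 note: 0% = DMSO without peptide and 100% = 100 nM NTR1 peptide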
DSG3 Ab inh: blocks pemphigus antibody binding to human desmoglein-3 | binding (percent of control), % at 10 µM | DSG3-coupled beads, scFv-anti-DSG3-GFP binding, flow cytometry; hits give low values | AID 588358 | hit rate 0.48% among 310,000 | P32926;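 active = binding more than 3 SD below its plate's average and above zero; inconclusive = below that plate limit but binding exactly zero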;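 note: hits lower antibody fragment binding to DSG3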
VLA-4 inh: inhibition in a human VLA-4 binding assay; inhibition, % (about 7 µM as worked out from the volumes in the protocol); AID 2557; VLA-4 expressing cells, ligand binding flow cytometry; hit rate 0.2% among 330,000; in the data active = inhibition above about 50%
Target sequence (P13612 whole entry, looked up): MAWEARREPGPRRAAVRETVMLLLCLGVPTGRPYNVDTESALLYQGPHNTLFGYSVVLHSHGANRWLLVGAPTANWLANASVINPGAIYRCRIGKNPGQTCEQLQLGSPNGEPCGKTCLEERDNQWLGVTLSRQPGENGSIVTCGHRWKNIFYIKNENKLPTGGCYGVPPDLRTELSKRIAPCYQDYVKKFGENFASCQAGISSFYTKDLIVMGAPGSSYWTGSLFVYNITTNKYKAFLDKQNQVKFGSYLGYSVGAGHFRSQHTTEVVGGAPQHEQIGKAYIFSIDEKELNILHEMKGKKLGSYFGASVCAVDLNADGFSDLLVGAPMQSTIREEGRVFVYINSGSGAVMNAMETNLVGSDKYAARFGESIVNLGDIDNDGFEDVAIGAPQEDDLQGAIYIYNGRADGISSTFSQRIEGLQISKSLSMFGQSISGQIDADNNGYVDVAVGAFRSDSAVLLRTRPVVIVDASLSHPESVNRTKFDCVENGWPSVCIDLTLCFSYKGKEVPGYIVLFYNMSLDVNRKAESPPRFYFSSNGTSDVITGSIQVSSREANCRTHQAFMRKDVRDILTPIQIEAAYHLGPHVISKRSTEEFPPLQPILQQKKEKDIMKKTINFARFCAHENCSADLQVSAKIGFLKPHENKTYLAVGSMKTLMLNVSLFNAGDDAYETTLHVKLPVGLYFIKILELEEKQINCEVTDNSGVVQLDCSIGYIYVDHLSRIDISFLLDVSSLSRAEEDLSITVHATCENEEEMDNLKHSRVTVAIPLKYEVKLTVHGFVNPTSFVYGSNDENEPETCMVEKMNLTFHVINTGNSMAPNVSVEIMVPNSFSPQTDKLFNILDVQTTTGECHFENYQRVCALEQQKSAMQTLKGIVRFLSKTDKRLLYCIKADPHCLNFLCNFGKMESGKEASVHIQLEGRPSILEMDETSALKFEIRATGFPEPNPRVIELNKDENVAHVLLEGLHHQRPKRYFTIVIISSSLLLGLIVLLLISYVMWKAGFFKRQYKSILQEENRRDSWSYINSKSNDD
AI-2 QS mod: modulators of Vibrio harveyi AI-2 quorum sensing system; Vibrio harveyi JMH597 AI-2 luminescence/OD600 ratio, 9 h; hits give low values; strain lacks LuxN and CqsS sensors; 0 = neutral-control median; activity change, % at 7.5 µM; hit rate 0.4% among 300,000; in the data active = activity change below about -75%, passing the limit was not always enough; inconclusive = no clear call, values can overlap the other calls;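 note: luminescence divided by OD600 gain over 9 h not by final OD600 alone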
NTR1 ag confirm: confirmation of agonists of human NTR1. NTR1-U2OS beta-arrestin-GFP translocation imaging. shares compounds with NTR1 agonist. hit rate 38% among 480. activation, % at 20 µM. AID 504550;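 active = mean activation at 20 µM of at least 40%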;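 note: 0% = DMSO without peptide and 100% = 100 nM NTR1 peptide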
* = called active by the depositor; ? = inconclusive; / = no result given. Shown are actives, neighbours in structure and some others; about 1.1% of the full set was active somewhere.

SMILES	NTR1 agonist	DSG3 Ab inh	VLA-4 inh	AI-2 QS mod	NTR1 ag confirm
CC(C)(C)c1nc(NC(=O)Nc2ccccc2)sc1Br	44*	107	8	23	11
COc1ccc(-c2noc(CCC(=O)N3CCN(c4cccc(C)c4C)CC3)n2)cc1	2	100	/	/	/
CC(C)(C)OC(=O)NCCCCCNC(=O)c1[nH]cnc1C(=O)N[C@@H](Cc1ccccc1)C(=O)OC(C)(C)C	47*	106	20	/	23
Cc1ccc(NC(=O)COC(=O)CN2CCSC2=O)cc1Cl	/	107	/	/	/
Cc1nc2nc(-c3ccco3)[nH]n2c(=O)c1Cc1ccccc1	-1	103	24	2	/
CC(C)C[C@H](NC(=O)c1[nH]cnc1C(=O)Nc1ccc(Cl)cc1)C(=O)OC(C)(C)C	56*	103	8	6	32
CCCCCCOc1ccc(NC(=O)CC2C(=O)N(CC)C(=S)N2Cc2ccco2)cc1 (stereo unspecified)	40*	132	-3	-1	10
CC(C)(C)c1ccc(C(=O)NCC(=O)N/N=C/c2cccs2)cc1	0	104	-6	-10	/
CC1(C)CC(=O)C(C(C2=C(O)CC(C)(C)CC2=O)c2ccc(Br)s2)C(=O)C1 (stereo unspecified)	59*	103	18	13	45*
NC(=O)CN1C(=O)C(=O)N(Cc2ccc(F)cc2)C1=O	-2	?	-2	5	/
Cc1cc2c(N=NC(=O)C3CC3c3ccccc3)c(O)[nH]c2cc1Br (stereo unspecified)	42*	119	-18	22	26
CCN(c1ccccc1)S(=O)(=O)c1ccc(Cl)c(NC(=O)CSc2ncn[nH]2)c1	4	/	-18	20	/
COc1ccccc1C(=O)N/N=C(\C)c1ccc(NC(=O)Cc2ccccc2)cc1	1	101	-12	12	/
COC(=O)c1ccc(OCCOc2ccccc2C)cc1	0	112	5	11	/
CCCC1NC(=O)c2cccnc2-n2c1nc1cc(F)c(F)cc1c2=O (stereo unspecified)	/	107	/	/	/
CCOc1ccc(/C=C/[N+](=O)[O-])c2ccccc12	80*	/	28	18	66*
CCN1C(=O)[C@H]2[C@@H](c3ccc(C(F)(F)F)cc3)N[C@]3(CCCN(Cc4ccc(C)cc4)C3=O)[C@H]2C1=O	/	109	/	/	/
COC(=O)c1c(NC(=O)C2SC(=NC3CCCCC3)C(C(N)=O)=C2N)sc2c1CCCC2 (stereo unspecified)	43*	124	1	-8	17
CC(C)(C)OC(=O)C[C@H]1C/C=C\C[C@H](CC(=O)NCCO)C(=O)N[C@@H](Cc2ccccc2)COC1=O	0	110	6	/	/
CC(C)(Cc1nc2ccccc2[nH]1)c1nc2ccccc2[nH]1	/	100	/	/	/
Cc1ccc(-c2csc3ncnc(Sc4nnc(CN5CCCCCC5=O)o4)c23)cc1	49*	97	33	14	56*
CCN1CCN(CCNC(=O)c2ccc(/C=C3/Sc4ccccc4N(Cc4cccc(Cl)c4)C3=O)cc2)CC1	58*	99	-8	-4	27
Oc1ccc(Br)cc1/C=N/NC(=S)NCCc1ccccc1	60*	94	-1	13	1
Cc1cccc(NC(=O)c2nc[nH]c2C(=O)N[C@@H](Cc2ccccc2)C(=O)OC(C)(C)C)c1	51*	102	23	23	53*
Cc1ccc(NC(=O)CS(=O)CC(=O)NC23CC4CC(CC(C4)C2)C3)cc1 (stereo unspecified)	-1	107	14	11	/
SMILES	NTR1 agonist	DSG3 Ab inh	VLA-4 inh	AI-2 QS mod	NTR1 ag confirm
COc1ccc(Cn2cc3c(-c4ccc(F)cc4)nnc-3c3cc(OC)c(OC)cc32)cc1	46*	101	-26	/	78*
CCOc1cc(N2CCOCC2)c(OCC)cc1NC(=O)c1cnccn1	1	/	7	/	/
Cc1ccc(S(=O)(=O)Nc2ccc3c4c(cccc24)CC3)c(C)c1	41*	109	-8	-3	0
CC(C)CN(CCNC(=O)CN1N=C(c2ccc(Cl)cc2)CCC1=O)CC(C)C	0	96	-12	19	/
OC(CNCC(c1ccc(Cl)cc1Cl)c1c[nH]c2ccccc12)c1ccccc1 (stereo unspecified)	59*	124	15	37	44*
CCCCCn1c(N2CCC(Cc3ccccc3)CC2)nc2c1c(=O)[nH]c(=O)n2C	41*	102	-10	14	50*
COc1cc(C#N)ccc1OCC(=O)Nc1cccc(S(=O)(=O)N(C)c2ccccc2)c1	/	108	/	/	/
C[C@H]1CN([C@@H](C)CO)C(=O)CCCn2nncc2CO[C@@H]1CN(C)S(=O)(=O)c1cn(C)cn1	/	107	/	/	/
CC1(C)CC(=O)C(=Cc2cn(-c3ccccc3)nc2-c2ccc(Cl)cc2)C(=O)C1	63*	103	16	72	83*
O=C(/C=C/c1ccc(OCCCF)cc1)Nc1ccnc(-c2ccncc2)n1	56*	100	-14	8	-8
CC(=O)NC1CC2CCCC(C1)N2C(=O)Nc1c(C)cccc1C (stereo unspecified)	/	103	/	/	/
CC(C)=CCc1c(O)c(CC=C(C)C)c2c(c1O)C(=O)CC(c1ccc(O)cc1)O2 (stereo unspecified)	46*	102	29	44	39
Cc1nc2ccccc2c(=O)n1/N=C/c1ccc(O)cc1O	0	76	-1	10	/
COc1ccc(C(C(=O)NC2CCCC2)N(C(=O)c2snc(C(N)=O)c2N)c2ccccc2OC)cc1OC (stereo unspecified)	61*	101	1	10	2
